Laboratory results published in PubChem BioAssay (NCATS).
Records with an inconclusive call do not appear. A call without a number means that no potency is given here. Active and inactive are the calls of the source. Calls come from the whole dose curve; as a rule, active = well fitted inhibition curve with a large enough effect; inconclusive = small, poorly fitted or top-dose-only effect; inactive = flat fitted curve, though single readings scatter.

These compounds were tested against Dual specificity protein kinase CLK4 (Homo sapiens) (UniProt Q9HAZ1) (assay: qHTS Assay for Inhibitors of CDC-like Kinase 4 (ADP-FP Assay) (AID 1795; note: nearly all actives have a fitted effect of over 60% in size)). Settings: Transcreener ADP fluorescence polarization; series mostly up to 50 µM.
Protocol: NIH Molecular Libraries Probe Production Centers Network [MLPCN] NIH Chemical Genomics Center [NCGC] MLPCN Grant: 1R03MH084827-01 Assay Submitter (PI): Tom Misteli NCGC Assay Overview: Clk4 (Invitrogen cat # PV3839) was assayed using ATP and the RS repeat peptide (AnaSpec cat # 61722) as substrates using Transcreener (trade mark), a competitive fluorescence polarization (FP) assay. For the present assay, we used the Orange TranscreenerTM ADP2 (BellBrooks Labs, Madison, Wis) detection system to monitor ADP production in the kinase reaction. […] This allows the ADP tracer to freely rotate leading to a decrease in the observed FP value. The amount of ADP produced can then be calculated using a calibration curve. The positive control for the assay was TG003 (Sigma-Aldrich, cat # 300801-52-9) which is a Clk4 inhibitor [2].
NCGC Assay Protocol Summary: Two uL/well of substrate-buffer solution (100 uM RS peptide, 1 uM ATP, 25 mM Tris pH7.5, 10 mM MgCl2, 0.5 mM EGTA, 2.5 mM DTT, 0.01% Triton X-100 final concentration) was dispensed into 1,536-well assay plates (Greiner, solid black medium-binding plates) with Aurora Discovery BioRAPTR Flying Reagent Dispenser (FRD; Beckton-Dickenson). Using a Kalypsys pin tool equipped with a 1,536-pin tool, 23 nL of compound solution was transferred to the assay plate. Two uL/well Clk4-buffer solution (6.25 nM Clk4, 25 mM Tris pH 7.5, 10 mM MgCl2, 0.5 mM EGTA, 2.5 mM DTT, 0.01% Triton X-100, final concentration) was then added using the FRD yielding a total kinase reaction volume of 4 uL/ well. Then 4 uL/well of detection mixture (4 nM orange fluorescent tracer, 1 ug/mL ADP antibody, final concentration) was then added after an hour and the polarization signal was measured using the EnVision plate reader (PerkinElmer, Waltham, MA) after 30 min of room temperature incubation using the following filters and program settings: BODIPY TMR FP dual Enh mirror (barcode 682); BODIPY-TMR 531 (barcode 105) excitation; BODIPY-TMR FP P/S polarized 595 nm filters (barcodes 210 and 211, respectively); 100% light; 150 flashes; 1.35 G-factor; Detector gains were 685 for the 1st detector; 630 for the 2nd detector.
Potency is the fitted concentration of half-maximal effect.

Sequence of Dual specificity protein kinase CLK4 (Homo sapiens) (Q9HAZ1 whole entry, looked up): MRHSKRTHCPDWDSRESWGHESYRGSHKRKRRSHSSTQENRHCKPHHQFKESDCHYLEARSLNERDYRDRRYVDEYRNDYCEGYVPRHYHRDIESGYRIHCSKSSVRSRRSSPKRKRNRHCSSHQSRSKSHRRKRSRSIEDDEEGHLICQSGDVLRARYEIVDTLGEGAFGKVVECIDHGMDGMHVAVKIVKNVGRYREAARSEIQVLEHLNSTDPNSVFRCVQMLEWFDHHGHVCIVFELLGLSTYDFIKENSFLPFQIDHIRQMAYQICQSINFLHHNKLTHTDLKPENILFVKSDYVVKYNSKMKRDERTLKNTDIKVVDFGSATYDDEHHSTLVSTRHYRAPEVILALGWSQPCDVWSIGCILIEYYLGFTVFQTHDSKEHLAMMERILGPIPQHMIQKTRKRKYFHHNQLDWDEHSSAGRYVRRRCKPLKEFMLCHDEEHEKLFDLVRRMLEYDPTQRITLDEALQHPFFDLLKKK

SMILES	Potency
Cc1cccc(CNc2ccnc(-c3ccccc3Cl)n2)c1	inactive
Cn1c(=O)c(-c2cccc(F)c2)nc2cncnc21	inactive
COc1ccc(-c2nc3cnc(Nc4cccc(OC)c4)nc3n(Cc3cccs3)c2=O)cc1	inactive
c1cncc(CNc2ccnc(-c3cccnc3)n2)c1	inactive
CN(C)C(=O)c1ccc(-c2ccc3ncnc(N4CCOCC4)c3c2)cc1	inactive
N#Cc1ccccc1-c1ccc2ncnc(NC3CC3)c2c1	7.08 µM (active)
N#Cc1cccc(-c2nc(NCc3cccs3)c3ccccc3n2)c1	inactive
CN(C)c1ncnc2ccc(-c3ccccc3C(F)(F)F)cc12	inactive
N#Cc1cccc(-c2cncnc2NCc2cccnc2)c1	inactive
COc1cccc(Nc2ncc3ncc(=O)n(C[C@H]4CCCO4)c3n2)c1	0.794 µM (active)
COc1ccccc1CNc1nc(-c2ccccc2OC)nc2ccccc12	inactive
COc1cccc(Nc2ncc3nc(-c4cccs4)c(=O)n(-c4ccccc4)c3n2)c1	inactive
Cc1nc2cnc(N3CCN(C)CC3)nc2n(C2CC2)c1=O	inactive
CN1CCN(c2ncc3ncc(=O)n(CCc4ccccc4)c3n2)CC1	inactive
COc1cccc(-c2cc(NCc3ccccc3)ncn2)c1	12.6 µM (active)
COc1ccccc1CNc1ncncc1-c1ccc(C(=O)N(C)C)cc1	12.6 µM (active)
CN(C)c1ccc(-c2cncnc2N(C)Cc2ccco2)cc1	inactive
c1ccc(CNc2ncncc2-c2ccc3c(c2)OCO3)cc1	2.51 µM (active)
Cc1noc(C)c1-c1nc(N(C)Cc2ccco2)c2ccccc2n1	inactive
Cc1cccc(CNc2ncncc2-c2cccnc2)c1	inactive

SMILES	Potency
COCCNc1ccnc(-c2ccccc2C)n1	inactive
COCCn1c(=O)c(-c2ccccc2)nc2cnc(N3CCN(C)CC3)nc21	inactive
COc1ccc(CNc2ncncc2-c2ccc(N(C)C)cc2)c(OC)c1	inactive
CN(C)c1ncc2nc(CCc3ccccc3)c(=O)n(C3CC3)c2n1	inactive
COCCn1c(=O)c(-c2cn(C)c3ccccc23)nc2cnc(OCc3ccccc3)nc21	inactive
CN(C)c1ncc2nc(-c3cc(F)cc(F)c3)c(=O)n(-c3ccccc3)c2n1	inactive
COc1ccccc1-c1nc(N(C)Cc2ccco2)c2ccccc2n1	inactive
COc1ncc2nc(-c3cccs3)c(=O)n(Cc3ccc(F)cc3)c2n1	inactive
CN(C)Cc1ccccc1-c1nccc(Nc2ccc(F)cc2)n1	inactive
COc1ccc(CNc2cc(-c3ccccc3C)ncn2)c(OC)c1	inactive
CN(C)c1ncc2nc(-c3ccc(Cl)cc3)c(=O)n(-c3ccccc3)c2n1	inactive
N#CCCn1c(=O)c(-c2ccccc2)nc2cnc(N3CCOCC3)nc21	inactive
COc1cccc(Cn2c(=O)cnc3cnc(Nc4ccccc4)nc32)c1	inactive
COc1ccc2[nH]cc(CCNc3nc(-c4ccc(N(C)C)cc4)nc4ccccc34)c2c1	inactive
c1cncc(-c2nc(-n3ccnc3)c3ccccc3n2)c1	12.6 µM (active)
CN(C)c1ncc2nc(-c3ccc(Cl)cc3)c(=O)n(Cc3ccc(F)cc3)c2n1	inactive
COc1cccc(Cn2c(=O)c(-c3ccccc3)nc3cncnc32)c1	inactive
COc1ccc(-n2c(=O)c(-c3cc(F)cc(F)c3)nc3cnc(N4CCOCC4)nc32)cc1	inactive
COc1cccc(Cn2c(=O)c(-c3ccc(F)cc3)nc3cnc(N4CCNCC4)nc32)c1	inactive
N#CCCn1c(=O)c(-c2ccc(F)cc2)nc2cnc(OCc3ccccc3)nc21	inactive
